In PubChem BioAssay (NCATS):
Where “and” joins values, the source holds several entries; their conditions need not be identical. Equal entries are not always repeated. Results filed as inconclusive are left out. Where a call stands in place of a potency, no number is given. Calls of active or inactive are those of the source. Unless noted, calls come from the whole dose curve; as a rule, active = well fitted curve in the direction sought with a large enough effect; inconclusive = small, poorly fitted or top-dose-only effect, or another doubt; inactive = no such curve, though single readings can be large; an effect the other way counts as inactive or inconclusive.

What was measured:
[1] = biological target: Voltage-gated inwardly rectifying potassium channel KCNH2 (Homo sapiens) (UniProt Q12809); assay: qHTS Assay for Small Molecule Inhibitors of the Human hERG Channel Activity (AID 588834);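 note: lower thallium flux fluorescence means stronger hERG block; nearly all actives have a fitted effect of over 50% in size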; note: potency is the fitted concentration of half-maximal effect
Sequence of Voltage-gated inwardly rectifying potassium channel KCNH2 (Homo sapiens) (Q12809 whole entry, looked up): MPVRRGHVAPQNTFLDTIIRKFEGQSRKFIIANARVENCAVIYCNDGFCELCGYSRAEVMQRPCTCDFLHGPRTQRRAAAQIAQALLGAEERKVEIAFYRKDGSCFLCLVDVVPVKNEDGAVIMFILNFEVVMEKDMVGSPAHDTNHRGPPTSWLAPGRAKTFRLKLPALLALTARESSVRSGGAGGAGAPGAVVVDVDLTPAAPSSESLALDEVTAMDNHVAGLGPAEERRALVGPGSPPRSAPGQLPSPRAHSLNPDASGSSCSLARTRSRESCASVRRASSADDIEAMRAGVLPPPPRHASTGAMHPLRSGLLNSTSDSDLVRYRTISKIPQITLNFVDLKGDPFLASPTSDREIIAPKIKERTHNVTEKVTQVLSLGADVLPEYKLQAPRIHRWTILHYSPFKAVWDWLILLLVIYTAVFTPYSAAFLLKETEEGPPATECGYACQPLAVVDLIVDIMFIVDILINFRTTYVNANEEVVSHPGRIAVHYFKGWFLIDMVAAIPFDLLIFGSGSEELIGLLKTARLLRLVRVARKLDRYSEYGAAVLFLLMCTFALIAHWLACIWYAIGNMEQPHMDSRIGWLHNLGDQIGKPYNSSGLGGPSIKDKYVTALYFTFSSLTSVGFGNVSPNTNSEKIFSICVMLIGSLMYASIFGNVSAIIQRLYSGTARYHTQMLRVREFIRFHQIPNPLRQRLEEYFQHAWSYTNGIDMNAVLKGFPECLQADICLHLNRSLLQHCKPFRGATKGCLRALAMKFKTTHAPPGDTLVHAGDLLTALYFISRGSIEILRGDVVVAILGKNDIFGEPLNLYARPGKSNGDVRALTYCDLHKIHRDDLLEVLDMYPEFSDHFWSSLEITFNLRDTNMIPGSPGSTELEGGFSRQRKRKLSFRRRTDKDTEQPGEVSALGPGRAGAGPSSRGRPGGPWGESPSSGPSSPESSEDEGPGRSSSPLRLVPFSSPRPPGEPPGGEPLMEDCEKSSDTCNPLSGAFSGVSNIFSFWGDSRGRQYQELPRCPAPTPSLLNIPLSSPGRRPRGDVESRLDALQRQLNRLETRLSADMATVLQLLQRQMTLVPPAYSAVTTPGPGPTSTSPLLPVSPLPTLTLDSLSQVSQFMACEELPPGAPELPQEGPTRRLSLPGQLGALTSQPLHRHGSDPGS
How it was run: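 Cells were infected with hERG-BacMam virus for 4 hrs at room temperature, grown overnight, then seeded at 2000/well. After dye loading and roughly 10 min compound treatment, thallium influx was triggered and fluorescence recorded.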

[2] = biological target: Luciferin 4-monooxygenase (Photinus pyralis) (UniProt P08659); assay: Biochemical firefly luciferase enzyme assay for NPC (AID 624030);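 note: purified P. pyralis luciferase at 10 nM with luciferin and ATP substrate; series mostly up to about 59 µM; nearly all actives have a fitted effect of over 70% in size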
Sequence of Luciferin 4-monooxygenase (Photinus pyralis) (P08659 whole entry, looked up): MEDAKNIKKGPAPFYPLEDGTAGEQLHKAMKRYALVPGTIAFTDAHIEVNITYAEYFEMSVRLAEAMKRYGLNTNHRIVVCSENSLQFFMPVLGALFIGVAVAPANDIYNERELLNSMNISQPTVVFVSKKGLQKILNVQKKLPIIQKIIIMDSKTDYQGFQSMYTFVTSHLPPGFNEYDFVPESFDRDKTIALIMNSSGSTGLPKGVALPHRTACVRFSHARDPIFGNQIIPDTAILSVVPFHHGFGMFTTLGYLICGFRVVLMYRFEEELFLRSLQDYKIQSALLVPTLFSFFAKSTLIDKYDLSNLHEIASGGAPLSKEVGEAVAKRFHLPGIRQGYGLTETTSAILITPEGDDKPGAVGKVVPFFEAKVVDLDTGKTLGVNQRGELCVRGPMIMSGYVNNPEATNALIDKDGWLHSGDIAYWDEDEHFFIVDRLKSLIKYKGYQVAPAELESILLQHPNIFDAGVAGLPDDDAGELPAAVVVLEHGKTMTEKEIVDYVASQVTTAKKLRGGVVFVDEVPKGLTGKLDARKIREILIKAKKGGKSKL
How it was run: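 Counter-screen for direct inhibition of the luciferase enzyme by approved-drug library compounds, run at 10 nM enzyme in 50 mM Tris acetate (final). Luminescence was read within 5 min of enzyme-buffer addition and normalized to PTC124 versus DMSO (0%).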

[3] = S16 Schwann cell PMP22 intronic element beta-lactamase assay (AID 624044; calls by dose curve; note: nearly all actives have a fitted effect of over 15% in size; note: potency is the fitted concentration of half-maximal effect)
How it was run: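 Beta-lactamase reporter under a PMP22 intronic regulatory element in stable S16 rat Schwann cells; 24 h compound exposure. 460 nm blue signal normalized between DMSO (0%) and potassium clavulanate, with 535 nm FRET tracking viability; curves classed by r2 and response.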

[4] = biological target: Glutaminase kidney isoform, mitochondrial (Homo sapiens) (UniProt O94925); assay: qHTS for Inhibitors of Glutaminase (GLS): LOPAC Validation (AID 624146); note: nearly all actives have a fitted effect of over 60% in size; note: potency is the fitted concentration of half-maximal effect
Sequence of Glutaminase kidney isoform, mitochondrial (Homo sapiens) (O94925 whole entry, looked up, canonical isoform): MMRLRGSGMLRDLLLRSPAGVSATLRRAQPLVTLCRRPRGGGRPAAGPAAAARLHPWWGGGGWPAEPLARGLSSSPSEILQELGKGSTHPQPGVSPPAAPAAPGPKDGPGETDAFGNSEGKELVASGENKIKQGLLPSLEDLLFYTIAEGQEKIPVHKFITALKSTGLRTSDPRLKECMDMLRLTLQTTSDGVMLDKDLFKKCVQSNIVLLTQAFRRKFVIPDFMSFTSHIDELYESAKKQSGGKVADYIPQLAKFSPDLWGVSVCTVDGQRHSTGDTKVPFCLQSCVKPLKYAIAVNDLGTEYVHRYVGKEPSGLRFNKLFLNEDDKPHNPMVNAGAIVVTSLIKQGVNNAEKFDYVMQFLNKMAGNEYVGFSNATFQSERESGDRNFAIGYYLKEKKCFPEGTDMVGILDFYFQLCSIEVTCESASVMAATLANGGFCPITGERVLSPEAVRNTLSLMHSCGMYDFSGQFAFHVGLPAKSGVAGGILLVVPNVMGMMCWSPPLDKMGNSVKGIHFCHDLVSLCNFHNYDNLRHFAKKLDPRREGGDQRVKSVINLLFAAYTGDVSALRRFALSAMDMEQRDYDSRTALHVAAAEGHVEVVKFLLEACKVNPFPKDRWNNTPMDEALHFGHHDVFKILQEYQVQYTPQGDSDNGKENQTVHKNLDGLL
How it was run: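 hKGA; 45 mM KH2PO4 pH 8.2 + 0.02% Tween-20; cpd via pin tool; 1 mM Gln soln; GluOx/HRP/Amplex Red; RT 30 min; fluor. t0 & final.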

[5] = qHTS of Trypanosoma Brucei Inhibitors: LOPAC Validation (AID 624147)
How it was run: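 In this concentration-response screen, enzyme-free wells defined baseline while DMSO plates tracked drift. Each reaction combined TbPYK, substrate, compound and 130 uM ADP for 45 min at room temperature. Kinase-Glo Plus luminescence gave the signal.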

[6] = biological target: Glucagon-like peptide 1 receptor (Homo sapiens) (UniProt P43220); assay: qHTS of GLP-1 Receptor Agonists: LOPAC Validation (AID 624148);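 note: higher luminescence signal means agonism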
Sequence of Glucagon-like peptide 1 receptor (Homo sapiens) (P43220 whole entry, looked up): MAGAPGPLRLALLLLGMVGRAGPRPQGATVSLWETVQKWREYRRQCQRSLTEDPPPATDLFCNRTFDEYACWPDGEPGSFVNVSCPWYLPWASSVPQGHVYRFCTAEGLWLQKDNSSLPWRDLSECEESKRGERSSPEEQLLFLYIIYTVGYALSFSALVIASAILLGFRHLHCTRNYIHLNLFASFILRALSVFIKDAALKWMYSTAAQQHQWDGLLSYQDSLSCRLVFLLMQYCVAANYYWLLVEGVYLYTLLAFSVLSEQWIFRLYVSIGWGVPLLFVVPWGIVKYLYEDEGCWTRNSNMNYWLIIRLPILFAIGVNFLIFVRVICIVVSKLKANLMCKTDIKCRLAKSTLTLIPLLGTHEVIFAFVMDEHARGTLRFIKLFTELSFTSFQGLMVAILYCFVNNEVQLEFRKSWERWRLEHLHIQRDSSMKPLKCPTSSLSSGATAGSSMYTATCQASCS
How it was run: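 HEK293 cells stably co-expressing a cAMP-responsive luciferase reporter and a hypersensitive GLP-1R were plated 12 h at 37 °C and exposed to compounds for 4-6 hr at 37 °C, 5% CO2. Luminescence was read 12 min after adding detection reagent.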

[7] = qHTS of Nrf2 Activators: LOPAC Validation (AID 624149)
How it was run: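 Following overnight seeding in 5% FBS OPTI-MEM, AREc32_Fluc cells receive compounds for a 24 hr incubation at 37 deg C with 5% CO2. Steady-Glo is added, and after 30 min at RT luminescence is recorded.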

[8] = S16 Schwann cell viability assay (CellTiter-Glo assay) (AID 624031); note: nearly all actives have a fitted effect of over 70% in size; note: potency is the fitted concentration of half-maximal effect
How it was run: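 Native S16 Schwann cells (rat), serum-containing medium, overnight attachment then 24 h drug exposure at 37 °C/5% CO2. CellTiter-Glo ATP signal; normalized to cell-free and vehicle wells.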

[9] = S16 Schwann cell PMP22 intronic element firefly luciferase assay (AID 624032); note: nearly all actives have a fitted effect of over 30% in size; note: potency is the fitted concentration of half-maximal effect
How it was run: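 Rat S16 Schwann cells stably carrying a PMP22 intronic element-driven Fluc reporter were seeded overnight, then exposed to compounds for 24 h at 37 °C. Luminescence was normalized to PTC124 (positive control) and DMSO (0% activity).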

SMILES | Potency [1] | Potency [2] | Potency [3] | Potency [4] | outcome [5] | outcome [6] | outcome [7] | Potency [8] | Potency [9]
CCNC(=O)N1CCN(CCCC(c2ccc(F)cc2)c2ccc(F)cc2)CC1 | 0.0562 µM (active) | inactive |  | inactive | inactive | inactive | inactive |  | 1.44 µM (active)
COC(=O)[C@H]1[C@H]2C[C@@H]3c4[nH]c5cc(OC)ccc5c4CCN3C[C@H]2C[C@@H](OC(=O)c2cc(OC)c(OC)c(OC)c2)[C@@H]1OC | 2.82 µM (active) and 5.01 µM (active) and 794 nM (active) | inactive | inactive | 10 µM (active) | inactive | inactive | inactive | inactive | 
OCCN1CCN(CC/C=C2/c3ccccc3Sc3ccc(C(F)(F)F)cc32)CC1 | 2.82 µM (active) and 501 nM (active) | inactive | inactive | inactive | inactive |  | inactive | 22.8 µM (active) | 
NC1=NCC2c3ccccc3Cc3ccccc3N12 (stereo not given) |  | inactive |  | inactive | inactive | inactive | inactive | inactive | inactive
O=C(CCCN1CCC(O)(c2cccc(C(F)(F)F)c2)CC1)c1ccc(F)cc1 |  | inactive |  | inactive | inactive | inactive | inactive |  | inactive
COc1cc2c(cc1OC)-c1cc(=Nc3c(C)cc(C)cc3C)n(C)c(=O)n1CC2 |  | inactive | 22.4 µM (active) | inactive | inactive |  | inactive | 32.2 µM (active) | 6.42 µM (active)
Nc1c2c(nc3ccccc13)CCCC2O (stereo not given) |  | inactive |  | inactive | inactive | inactive | inactive |  | inactive
Cc1cccc(C)c1NC(=O)C(C)N (stereo not given) | inactive |  |  | inactive | inactive | inactive | inactive |  | 
CO[C@@]1(NC(=O)CSCC#N)C(=O)N2C(C(=O)O)=C(CSc3nnnn3C)CS[C@@H]21 | inactive |  |  |  | inactive | inactive | inactive |  | 
CN(C)CCN(Cc1cccs1)c1ccccn1 |  | inactive |  | inactive | inactive | inactive | inactive |  | inactive
CC1=C(C)C(=O)C(CCCCC#CCCCC#CCO)=C(C)C1=O |  | inactive | inactive | 11.2 µM (active) | inactive | inactive |  |  | 
CCCN(CCC)CCc1cccc2c1CC(=O)N2 |  | inactive |  | inactive | inactive | inactive | inactive | inactive | inactive
CC(C)(C)NCC(O)c1cc(O)cc(O)c1 (stereo not given) | inactive |  |  |  | inactive |  | inactive |  | 
CC(C)[N+](C)(CCOC(=O)C1c2ccccc2Oc2ccccc21)C(C)C |  | inactive |  | inactive | inactive | inactive | inactive | inactive | inactive
NC(=O)c1cn(Cc2c(F)cccc2F)nn1 |  | inactive |  | inactive | inactive | inactive | inactive | inactive | inactive
N[C@@H](COP(=O)(O)O)C(=O)O | inactive |  |  | inactive | inactive | inactive | inactive |  | 
